For experiment [1], the target named is Tyrosine-protein kinase SYK (Homo sapiens) (UniProt P43405). The settings on record: at 10 µM.
The target of experiment [2] is T1, Mitogen-activated protein kinase kinase kinase 7 (Homo sapiens) (UniProt O43318).
T1 sequence (whole entry): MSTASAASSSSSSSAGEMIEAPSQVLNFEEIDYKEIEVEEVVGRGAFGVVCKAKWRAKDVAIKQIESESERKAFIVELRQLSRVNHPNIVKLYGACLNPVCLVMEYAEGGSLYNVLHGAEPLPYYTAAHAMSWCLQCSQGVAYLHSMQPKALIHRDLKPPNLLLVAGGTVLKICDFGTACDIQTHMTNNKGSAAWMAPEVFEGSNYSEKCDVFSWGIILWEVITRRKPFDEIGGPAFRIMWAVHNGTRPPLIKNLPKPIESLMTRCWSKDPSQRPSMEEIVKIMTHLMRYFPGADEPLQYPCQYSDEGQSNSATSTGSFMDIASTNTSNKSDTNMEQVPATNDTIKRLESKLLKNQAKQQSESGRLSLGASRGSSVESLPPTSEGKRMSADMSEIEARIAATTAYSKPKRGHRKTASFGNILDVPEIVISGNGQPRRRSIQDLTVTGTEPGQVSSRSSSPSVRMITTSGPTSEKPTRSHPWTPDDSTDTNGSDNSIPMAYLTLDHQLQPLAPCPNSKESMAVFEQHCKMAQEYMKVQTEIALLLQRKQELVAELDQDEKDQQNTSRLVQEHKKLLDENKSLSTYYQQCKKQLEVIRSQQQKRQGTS
The settings on record: at 10 µM.

Experiment [3] has as its target T2, Serine/threonine-protein kinase TAO1 (Homo sapiens) (UniProt Q7L7X3).
T2 sequence (whole entry): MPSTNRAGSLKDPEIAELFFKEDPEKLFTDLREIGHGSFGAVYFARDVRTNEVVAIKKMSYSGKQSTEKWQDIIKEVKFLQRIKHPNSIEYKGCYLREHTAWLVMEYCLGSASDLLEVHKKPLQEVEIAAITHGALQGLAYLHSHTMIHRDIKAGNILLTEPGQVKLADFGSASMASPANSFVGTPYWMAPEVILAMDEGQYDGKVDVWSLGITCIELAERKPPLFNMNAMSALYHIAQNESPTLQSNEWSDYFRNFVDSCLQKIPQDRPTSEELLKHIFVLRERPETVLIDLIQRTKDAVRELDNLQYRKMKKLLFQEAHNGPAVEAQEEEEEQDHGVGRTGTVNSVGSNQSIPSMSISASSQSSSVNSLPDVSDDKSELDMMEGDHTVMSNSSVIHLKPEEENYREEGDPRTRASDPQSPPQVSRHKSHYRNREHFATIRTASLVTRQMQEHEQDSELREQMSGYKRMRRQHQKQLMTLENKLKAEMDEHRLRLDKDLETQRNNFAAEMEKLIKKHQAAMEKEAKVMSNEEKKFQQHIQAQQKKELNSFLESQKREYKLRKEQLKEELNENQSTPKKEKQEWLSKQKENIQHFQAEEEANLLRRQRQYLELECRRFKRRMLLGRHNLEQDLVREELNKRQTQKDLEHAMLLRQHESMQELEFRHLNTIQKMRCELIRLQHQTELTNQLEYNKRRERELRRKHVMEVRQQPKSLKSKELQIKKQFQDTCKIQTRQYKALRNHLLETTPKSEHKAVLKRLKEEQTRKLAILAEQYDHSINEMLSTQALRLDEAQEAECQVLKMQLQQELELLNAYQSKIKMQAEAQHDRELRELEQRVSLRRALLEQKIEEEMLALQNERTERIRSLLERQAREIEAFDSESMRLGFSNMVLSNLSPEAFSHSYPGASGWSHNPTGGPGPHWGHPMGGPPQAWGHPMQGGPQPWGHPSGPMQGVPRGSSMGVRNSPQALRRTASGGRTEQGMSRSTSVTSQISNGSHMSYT
The following applies: at 1 µM.

Experiment [4] addresses T2, Serine/threonine-protein kinase TAO1 (Homo sapiens). The settings on record: at 10 µM.
Experiment [5] deals with T3, Serine/threonine-protein kinase TAO2 (Homo sapiens) (UniProt Q9UL54).
T3 sequence (whole entry): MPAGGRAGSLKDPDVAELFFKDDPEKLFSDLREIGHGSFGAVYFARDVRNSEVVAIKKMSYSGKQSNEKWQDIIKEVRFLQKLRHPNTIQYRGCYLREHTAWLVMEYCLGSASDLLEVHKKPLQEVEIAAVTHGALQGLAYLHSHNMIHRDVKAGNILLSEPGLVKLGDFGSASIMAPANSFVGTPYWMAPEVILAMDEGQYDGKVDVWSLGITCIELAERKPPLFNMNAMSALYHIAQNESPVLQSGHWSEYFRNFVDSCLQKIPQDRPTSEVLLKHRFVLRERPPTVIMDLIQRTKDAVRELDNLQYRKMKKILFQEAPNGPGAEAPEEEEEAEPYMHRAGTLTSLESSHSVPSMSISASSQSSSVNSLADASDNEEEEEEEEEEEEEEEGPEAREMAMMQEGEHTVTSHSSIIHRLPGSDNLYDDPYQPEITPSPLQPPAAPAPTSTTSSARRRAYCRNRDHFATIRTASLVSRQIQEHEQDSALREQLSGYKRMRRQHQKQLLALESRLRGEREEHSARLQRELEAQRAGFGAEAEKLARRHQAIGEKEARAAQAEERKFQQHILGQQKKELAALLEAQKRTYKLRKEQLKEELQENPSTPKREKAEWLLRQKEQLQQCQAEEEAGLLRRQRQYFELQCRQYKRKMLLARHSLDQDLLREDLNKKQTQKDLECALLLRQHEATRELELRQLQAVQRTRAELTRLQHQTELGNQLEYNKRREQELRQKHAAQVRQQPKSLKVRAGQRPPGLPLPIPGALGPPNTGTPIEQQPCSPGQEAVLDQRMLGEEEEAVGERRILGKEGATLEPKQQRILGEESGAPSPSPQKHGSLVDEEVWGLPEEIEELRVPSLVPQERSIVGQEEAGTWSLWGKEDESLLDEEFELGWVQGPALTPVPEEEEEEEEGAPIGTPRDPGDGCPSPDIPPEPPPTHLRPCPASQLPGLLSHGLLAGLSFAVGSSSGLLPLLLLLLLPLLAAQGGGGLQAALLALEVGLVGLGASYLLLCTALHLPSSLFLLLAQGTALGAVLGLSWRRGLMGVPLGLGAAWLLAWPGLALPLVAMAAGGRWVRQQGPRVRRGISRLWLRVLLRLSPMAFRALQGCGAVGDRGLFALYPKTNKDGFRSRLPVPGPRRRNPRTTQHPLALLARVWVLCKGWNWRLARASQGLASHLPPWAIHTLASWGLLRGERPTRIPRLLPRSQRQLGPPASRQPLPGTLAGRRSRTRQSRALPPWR
The settings on record: at 1 µM.

Experiment [6] has as its target T3, Serine/threonine-protein kinase TAO2 (Homo sapiens). The following applies: at 10 µM.
Experiment [7] concerns the target T4, Serine/threonine-protein kinase TAO3 (Homo sapiens) (UniProt Q9H2K8).
T4 sequence (whole entry): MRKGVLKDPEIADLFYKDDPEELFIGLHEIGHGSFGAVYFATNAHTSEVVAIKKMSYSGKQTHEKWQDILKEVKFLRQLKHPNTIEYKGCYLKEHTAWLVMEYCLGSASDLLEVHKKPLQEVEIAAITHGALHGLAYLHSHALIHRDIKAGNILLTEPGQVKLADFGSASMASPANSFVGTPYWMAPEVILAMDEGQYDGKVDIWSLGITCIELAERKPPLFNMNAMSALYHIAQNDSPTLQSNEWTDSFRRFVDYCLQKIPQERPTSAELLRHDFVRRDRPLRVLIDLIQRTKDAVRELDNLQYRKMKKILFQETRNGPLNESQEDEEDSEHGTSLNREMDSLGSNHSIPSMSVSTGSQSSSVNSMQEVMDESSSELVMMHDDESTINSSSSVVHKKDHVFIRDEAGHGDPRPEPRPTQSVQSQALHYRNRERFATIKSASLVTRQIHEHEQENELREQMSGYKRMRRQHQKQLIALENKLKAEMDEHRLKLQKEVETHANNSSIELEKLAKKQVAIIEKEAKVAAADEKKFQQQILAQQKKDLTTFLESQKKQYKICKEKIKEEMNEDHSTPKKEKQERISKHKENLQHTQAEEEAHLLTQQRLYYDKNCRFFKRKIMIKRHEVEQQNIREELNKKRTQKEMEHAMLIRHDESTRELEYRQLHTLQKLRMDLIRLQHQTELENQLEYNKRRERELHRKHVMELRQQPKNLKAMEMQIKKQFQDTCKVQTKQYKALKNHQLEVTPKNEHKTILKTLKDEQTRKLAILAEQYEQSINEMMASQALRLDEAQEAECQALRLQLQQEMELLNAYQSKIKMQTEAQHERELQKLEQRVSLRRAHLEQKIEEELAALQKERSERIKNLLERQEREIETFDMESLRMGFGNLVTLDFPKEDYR
The following applies: at 1 µM.

Here are results for 1 molecule from ChEMBL document CHEMBL2218924, “A broad activity screen in support of a chemogenomic map for kinase signalling research and drug discovery” (Biochem J, 2013).

With `c1ccc(-c2cnc(Nc3ccc(OCCN4CCCC4)cc3)s2)cc1`, the residual activity in experiment [1] worked out at 72%; in experiment [2], 74%; in experiment [3] it was 82%; in experiment [4], 28%; in experiment [5], 81%; in experiment [6], 21%. In experiment [7], this molecule displayed a residual activity of 82%.
